# Assay results taken from PubChem BioAssay (NCI).
# About 79,000 compounds went through this panel and 15% of them were active in at least one assay; those are over-represented in the sample as a whole. Unmarked numbers belong to inactive results. The source made the active and inactive calls. Cut-off read from the data, not from the text of the source: active = growth inhibition above about 70%; inactive = the rest.
# Assays:
# [1] = NCI Yeast Anticancer Drug Screen. Data for the rad52 strain (AID 147);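 note: 0% = growth of vehicle-treated control cultures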; conditions: S. cerevisiae rad52 mutant growth inhibition, hits give high values
# Procedure, shortened: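 Yeast strain carrying a DNA damage repair alteration was exposed to test compounds. Growth inhibition was measured relative to vehicle-treated controls.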
# [2] = NCI Yeast Anticancer Drug Screen. Data for the wt1 strain (AID 149);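 note: 0% = growth of vehicle-treated wt1 cultures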; conditions: S. cerevisiae wt1 strain (SPY 50644) growth inhibition, hits give high values
# Procedure, shortened: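 Growth inhibition read against vehicle controls after compound exposure of the wt1 yeast strain.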
# [3] = NCI Yeast Anticancer Drug Screen. Data for the rad50EPP+ strain (AID 151);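 note: 0% = growth of vehicle-treated control cultures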; conditions: S. cerevisiae rad50 mutant strain, hits give high values
# Procedure, shortened: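 Yeast strain carrying rad50 alteration (rad50EPP+) exposed to compounds; growth inhibition measured relative to vehicle-treated controls.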
# [4] = NCI Yeast Anticancer Drug Screen. Data for the mgt1 strain (AID 153); conditions: S. cerevisiae mgt1 mutant growth inhibition, hits give high values
# Procedure, shortened: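 Yeast mgt1 strain (DNA repair/cell-cycle alteration panel) exposed to compounds; growth inhibition measured relative to vehicle-treated controls.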
# [5] = NCI Yeast Anticancer Drug Screen. Data for the rad50 strain (AID 155);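 note: 0% = growth of vehicle-only cultures of the same strain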; conditions: S. cerevisiae rad50 strain growth inhibition, hits give high values
# Procedure, shortened: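 Readout: growth inhibition relative to vehicle-treated cultures. Compound exposure was carried out in a genetically defined yeast strain deficient in DNA damage repair.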
# [6] = NCI Yeast Anticancer Drug Screen. Data for the mec2-1 strain (AID 157); conditions: S. cerevisiae mec2-1 strain, hits give high values
# Procedure, shortened: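 mec2-1 yeast strain, carrying an alteration in DNA damage repair or cell cycle control, was exposed to compounds; growth inhibition was measured relative to vehicle-treated controls.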
# [7] = NCI Yeast Anticancer Drug Screen. Data for the rad14 strain (AID 159);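 note: 0% = growth of vehicle-treated control cultures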; conditions: S. cerevisiae rad14 strain growth inhibition, hits give high values
# Procedure, shortened: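 Growth inhibition vs vehicle controls; genetically altered yeast strain (DNA damage repair defect) treated with test compounds.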
# [8] = NCI Yeast Anticancer Drug Screen. Data for the sgs1 mgt1 strain (AID 161);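 note: 0% = growth of cultures given vehicle only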; conditions: S. cerevisiae sgs1 mgt1 strain, hits give high values
# Procedure, shortened: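 Percent growth inhibition was derived by comparing compound-exposed mutant yeast with vehicle-exposed cultures. The strain carries alterations in DNA damage repair.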
# [9] = NCI Yeast Anticancer Drug Screen. Data for the CLN2oe strain (AID 163);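 note: 0% = growth of vehicle-only control cultures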; conditions: S. cerevisiae CLN2oe strain, hits give high values
# Procedure, shortened: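 Yeast cells carrying a defined cell-cycle control alteration were exposed to test compounds. Growth inhibition was scored against vehicle-treated control cultures.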
# [10] = NCI Yeast Anticancer Drug Screen. Data for the cln2 rad14 strain (AID 165);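 note: 0% = growth equal to vehicle treated cultures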; conditions: S. cerevisiae cln2 rad14 strain, hits give high values
# Procedure, shortened: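 Yeast carrying cln2 and rad14 alterations (cell cycle control and DNA damage repair) were exposed to compounds. Growth inhibition was measured against vehicle-treated controls.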
# [11] = NCI Yeast Anticancer Drug Screen. Data for the bub3 strain (AID 167); conditions: S. cerevisiae bub3 mutant strain, hits give high values
# Procedure, shortened: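 Readout: yeast growth inhibition, expressed relative to vehicle-only wells. The test organism is a mutant strain from a panel with lesions in DNA repair or checkpoint genes.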
# [12] = NCI Yeast Anticancer Drug Screen. Data for the wt2 strain (AID 169);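 note: 0% = growth of vehicle-treated yeast cultures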; conditions: S. cerevisiae wt2 strain growth inhibition, hits give high values
# Procedure, shortened: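 Yeast cells were exposed to test compounds, and growth inhibition was measured relative to vehicle-treated controls.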
# [13] = NCI Yeast Anticancer Drug Screen. Data for the mlh1 strain (AID 171);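 note: 0% = growth of vehicle-treated control cultures of the same strain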; conditions: S. cerevisiae mlh1 strain growth inhibition, hits give high values
# Procedure, shortened: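 Yeast carrying a defined genetic alteration in DNA damage repair or cell cycle control were exposed to test compounds. Growth inhibition was measured relative to vehicle-treated controls.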
# [14] = NCI Yeast Anticancer Drug Screen. Data for the mlh1 rad18 strain (AID 175); conditions: S. cerevisiae mlh1 rad18 strain growth inhibition, hits give high values
# Procedure, shortened: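 Growth inhibition of the yeast strain was measured after compound exposure and expressed relative to vehicle-treated controls. The strain carries defined defects in DNA damage repair.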
# [15] = NCI Yeast Anticancer Drug Screen. Data for the rad18 strain (AID 177); conditions: S. cerevisiae rad18 mutant growth inhibition, hits give high values
# Procedure, shortened: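 Yeast carrying a defined DNA damage repair alteration were exposed to compounds. Growth inhibition was expressed relative to vehicle-treated controls.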
# [16] = NCI Yeast Anticancer Drug Screen. Data for the sgs1 strain (AID 173);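 note: 0% = growth of vehicle-only control cultures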; conditions: S. cerevisiae sgs1 mutant, hits give high values
# Procedure, shortened: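 Yeast mutant strains carrying defined defects in DNA damage repair or cell cycle control were exposed to test compounds. Growth inhibition was scored against vehicle-treated controls.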
# [17] = at 5.0 µM (retest, dose inferred, filed as 0.5)
# [18] = at 50.0 µM (retest, dose inferred, filed as 5.0)
compound,measurement,setting,value
CC1=NN(C(=O)CC(=O)NC(=O)/C=C\c2ccccc2)C(=O)C1N=Nc1ccc([N+](=O)[O-])cc1 (stereo unspecified),growth inhibition,[1]; at 1.2 µM,-1%
same,growth inhibition,[1]; at 3.7 µM,3%
same,growth inhibition,[1]; at 11.0 µM,56%
same,growth inhibition,[1]; at 33.0 µM,75% (active)
same,growth inhibition,[1]; at 100.0 µM,72% (active)
same,growth inhibition,[2]; at 1.2 µM,2%
same,growth inhibition,[2]; at 3.7 µM,4%
same,growth inhibition,[2]; at 11.0 µM,20%
same,growth inhibition,[2]; at 33.0 µM,35%
same,growth inhibition,[2]; at 100.0 µM,34%
same,growth inhibition,[3]; at 1.2 µM,19%
same,growth inhibition,[3]; at 3.7 µM,42%
same,growth inhibition,[3]; at 11.0 µM,62%
same,growth inhibition,[3]; at 33.0 µM,64%
same,growth inhibition,[3]; at 100.0 µM,60%
same,growth inhibition,[4]; at 1.2 µM,1%
same,growth inhibition,[4]; at 3.7 µM,9%
same,growth inhibition,[4]; at 11.0 µM,32%
same,growth inhibition,[4]; at 33.0 µM,51%
same,growth inhibition,[4]; at 100.0 µM,55%
same,growth inhibition,[5]; at 1.2 µM,-7%
same,growth inhibition,[5]; at 3.7 µM,-10%
same,growth inhibition,[5]; [17],-1%
same,growth inhibition,[5]; at 11.0 µM,38%
same,growth inhibition,[5]; at 33.0 µM,73% (active)
same,growth inhibition,[5]; [18],87% (active)
same,growth inhibition,[5]; at 50.0 µM,59.1%
same,growth inhibition,[5]; at 100.0 µM,71% (active)
same,growth inhibition,[6]; at 1.2 µM,3%
same,growth inhibition,[6]; at 3.7 µM,8%
same,growth inhibition,[6]; [17],-13%
same,growth inhibition,[6]; at 11.0 µM,26%
same,growth inhibition,[6]; at 33.0 µM,49%
same,growth inhibition,[6]; [18],35%
same,growth inhibition,[6]; at 50.0 µM,77.5% (active)
same,growth inhibition,[6]; at 100.0 µM,43%
same,growth inhibition,[7]; at 1.2 µM,1%
same,growth inhibition,[7]; at 3.7 µM,5%
same,growth inhibition,[7]; at 11.0 µM,21%
same,growth inhibition,[7]; at 33.0 µM,41%
same,growth inhibition,[7]; at 100.0 µM,46%
same,growth inhibition,[8]; [17],-1%
same,growth inhibition,[8]; [18],54%
same,growth inhibition,[8]; at 50.0 µM,65.3%
same,growth inhibition,[9]; at 1.2 µM,6%
same,growth inhibition,[9]; at 3.7 µM,9%
same,growth inhibition,[9]; at 11.0 µM,20%
same,growth inhibition,[9]; at 33.0 µM,34%
same,growth inhibition,[9]; at 100.0 µM,37%
same,growth inhibition,[10]; [17],43%
same,growth inhibition,[10]; [18],49%
same,growth inhibition,[10]; at 50.0 µM,51.2%
same,growth inhibition,[11]; at 1.2 µM,-1%
same,growth inhibition,[11]; at 3.7 µM,4%
same,growth inhibition,[11]; [17],-4%
same,growth inhibition,[11]; at 11.0 µM,30%
same,growth inhibition,[11]; at 33.0 µM,57%
same,growth inhibition,[11]; [18],51%
same,growth inhibition,[11]; at 50.0 µM,79.5% (active)
same,growth inhibition,[11]; at 100.0 µM,58%
same,growth inhibition,[12]; at 1.2 µM,0%
same,growth inhibition,[12]; at 3.7 µM,7%
same,growth inhibition,[12]; at 11.0 µM,39%
same,growth inhibition,[12]; at 33.0 µM,64%
same,growth inhibition,[12]; at 100.0 µM,61%
same,growth inhibition,[13]; at 1.2 µM,0%
same,growth inhibition,[13]; at 3.7 µM,10%
same,growth inhibition,[13]; at 11.0 µM,37%
same,growth inhibition,[13]; at 33.0 µM,68%
same,growth inhibition,[13]; at 100.0 µM,69%
same,growth inhibition,[14]; [17],-3%
same,growth inhibition,[14]; [18],65%
same,growth inhibition,[14]; at 50.0 µM,76.6% (active)
same,growth inhibition,[15]; at 1.2 µM,-8%
same,growth inhibition,[15]; at 3.7 µM,4%
same,growth inhibition,[15]; at 11.0 µM,77% (active)
same,growth inhibition,[15]; at 33.0 µM,83% (active)
same,growth inhibition,[15]; at 100.0 µM,82% (active)
CCOC(=S)SSSC(=S)OCC,growth inhibition,[1]; at 1.2 µM,4%
same,growth inhibition,[1]; at 3.7 µM,17%
same,growth inhibition,[1]; at 11.0 µM,70% (active)
same,growth inhibition,[1]; at 33.0 µM,97% (active)
same,growth inhibition,[1]; at 100.0 µM,99% (active)
same,growth inhibition,[2]; at 1.2 µM,-3%
same,growth inhibition,[2]; at 3.7 µM,3%
same,growth inhibition,[2]; at 11.0 µM,31%
same,growth inhibition,[2]; at 33.0 µM,88% (active)
same,growth inhibition,[2]; at 100.0 µM,99% (active)
same,growth inhibition,[3]; at 1.2 µM,18%
same,growth inhibition,[3]; at 3.7 µM,51%
same,growth inhibition,[3]; at 11.0 µM,93% (active)
same,growth inhibition,[3]; at 33.0 µM,99% (active)
same,growth inhibition,[3]; at 100.0 µM,99% (active)
same,growth inhibition,[4]; at 1.2 µM,-1%
same,growth inhibition,[4]; at 3.7 µM,6%
same,growth inhibition,[4]; at 11.0 µM,31%
same,growth inhibition,[4]; at 33.0 µM,96% (active)
same,growth inhibition,[4]; at 100.0 µM,56%
same,growth inhibition,[5]; at 1.2 µM,7%
same,growth inhibition,[5]; at 3.7 µM,19%
same,growth inhibition,[5]; [17],43%
same,growth inhibition,[5]; at 11.0 µM,76% (active)
same,growth inhibition,[5]; at 33.0 µM,99% (active)
same,growth inhibition,[5]; [18],99% (active)
same,growth inhibition,[5]; at 50.0 µM,29.6%
same,growth inhibition,[5]; at 100.0 µM,99% (active)
same,growth inhibition,[6]; at 1.2 µM,-6%
same,growth inhibition,[6]; at 3.7 µM,-5%
same,growth inhibition,[6]; [17],87% (active)
same,growth inhibition,[6]; at 11.0 µM,20%
same,growth inhibition,[6]; at 33.0 µM,91% (active)
same,growth inhibition,[6]; [18],100% (active)
same,growth inhibition,[6]; at 50.0 µM,19.4%
same,growth inhibition,[6]; at 100.0 µM,99% (active)
same,growth inhibition,[7]; at 1.2 µM,0%
same,growth inhibition,[7]; at 3.7 µM,5%
same,growth inhibition,[7]; at 11.0 µM,40%
same,growth inhibition,[7]; at 33.0 µM,96% (active)
same,growth inhibition,[7]; at 100.0 µM,99% (active)
same,growth inhibition,[8]; [17],9%
same,growth inhibition,[8]; [18],99% (active)
same,growth inhibition,[8]; at 50.0 µM,41.2%
same,growth inhibition,[9]; at 1.2 µM,-2%
same,growth inhibition,[9]; at 3.7 µM,-1%
same,growth inhibition,[9]; at 11.0 µM,18%
same,growth inhibition,[9]; at 33.0 µM,57%
same,growth inhibition,[9]; at 100.0 µM,95% (active)
same,growth inhibition,[10]; [17],1%
same,growth inhibition,[10]; [18],92% (active)
same,growth inhibition,[10]; at 50.0 µM,-2.7%
same,growth inhibition,[11]; at 1.2 µM,-5%
same,growth inhibition,[11]; at 3.7 µM,-4%
same,growth inhibition,[11]; [17],-3%
same,growth inhibition,[11]; at 11.0 µM,36%
same,growth inhibition,[11]; at 33.0 µM,95% (active)
same,growth inhibition,[11]; [18],99% (active)
same,growth inhibition,[11]; at 50.0 µM,50.4%
same,growth inhibition,[11]; at 100.0 µM,99% (active)
same,growth inhibition,[12]; at 1.2 µM,-1%
same,growth inhibition,[12]; at 3.7 µM,0%
same,growth inhibition,[12]; at 11.0 µM,33%
same,growth inhibition,[12]; at 33.0 µM,95% (active)
same,growth inhibition,[12]; at 100.0 µM,99% (active)
same,growth inhibition,[13]; at 1.2 µM,3%
same,growth inhibition,[13]; at 3.7 µM,7%
same,growth inhibition,[13]; at 11.0 µM,41%
same,growth inhibition,[13]; at 33.0 µM,95% (active)
same,growth inhibition,[13]; at 100.0 µM,99% (active)
same,growth inhibition,[16]; at 1.2 µM,0%
same,growth inhibition,[16]; at 3.7 µM,9%
same,growth inhibition,[16]; at 11.0 µM,56%
same,growth inhibition,[16]; at 33.0 µM,98% (active)
same,growth inhibition,[16]; at 100.0 µM,99% (active)
same,growth inhibition,[14]; [17],55%
same,growth inhibition,[14]; [18],99% (active)
same,growth inhibition,[14]; at 50.0 µM,27.2%
same,growth inhibition,[15]; at 1.2 µM,0%
same,growth inhibition,[15]; at 3.7 µM,8%
same,growth inhibition,[15]; at 11.0 µM,56%
same,growth inhibition,[15]; at 33.0 µM,98% (active)
same,growth inhibition,[15]; at 100.0 µM,99% (active)
